What is called inhibition is the change of the read-out against control, counted positive when it falls.

The record followed here is ChEMBL document CHEMBL3433997, “St. Jude Leishmania screening dataset” (2016).

What all share (format): functional
The target in assay [1] is Solute carrier family 2, facilitated glucose transporter member 1 (Homo sapiens) (UniProt P11166). Description: ST_JUDE_LEISH: Cytotoxicity at 2uM final concentration against transgenic Leishmania Mexicana promastigotes LmGLUT1 that are glucose transport deficient and complemented with the human glucose transporter GLUT1. Activity is measured by DNA content using SYBR green in vitro.
Solute carrier family 2, facilitated glucose transporter member 1 (Homo sapiens), sequence (P11166 whole entry): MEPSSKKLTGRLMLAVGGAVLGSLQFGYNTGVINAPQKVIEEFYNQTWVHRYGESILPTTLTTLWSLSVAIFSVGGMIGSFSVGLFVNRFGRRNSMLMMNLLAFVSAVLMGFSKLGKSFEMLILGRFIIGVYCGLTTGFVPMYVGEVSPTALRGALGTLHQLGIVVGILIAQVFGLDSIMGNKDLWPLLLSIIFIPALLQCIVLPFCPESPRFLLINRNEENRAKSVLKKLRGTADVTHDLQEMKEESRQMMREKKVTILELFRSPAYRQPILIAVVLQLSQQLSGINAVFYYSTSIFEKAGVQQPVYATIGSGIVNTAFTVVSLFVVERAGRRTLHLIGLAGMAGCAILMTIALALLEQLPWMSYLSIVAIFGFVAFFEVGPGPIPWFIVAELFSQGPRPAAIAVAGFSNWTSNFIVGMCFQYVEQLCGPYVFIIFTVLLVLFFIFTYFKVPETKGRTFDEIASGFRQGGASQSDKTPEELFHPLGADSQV

The target in assay [2] is Hexose transporter 1 (Plasmodium falciparum) (UniProt O97467). The assay can be described thus: ST_JUDE_LEISH: Cytotoxicity at 2uM final concentration against transgenic Leishmania Mexicana promastigotes LmPfHT that are glucose transport deficient and complemented with the Plasmodium falciparum hexose transporter. Activity is measured by DNA content using SYBR green in vitro.

The target of assay [3] is Glucose transporter (Leishmania mexicana) (UniProt O61059). Description: ST_JUDE_LEISH: Cytotoxicity at 2uM final concentration against transgenic Leishmania Mexicana promastigotes LmGT2 that are glucose transport deficient and complemented with the L. Mexicana glucose transporter 2. Activity is measured by DNA content using SYBR green in vitro.

Turning to `COc1ccc(C2CC(c3cccs3)=NN2C(=O)CNc2cccc(C#N)c2)cc1OC` (stereo not drawn), the inhibition in assay [1] worked out at 7.28%; in assay [2], 14.4%; in assay [3], 2.41%.
Taken in the same sequence, the figures for `Nc1nc(Nc2cccc(O)c2)nc2ccccc12` were 6.67%, 9.29% and 1.22%.
The matching figures for `Cc1ccc(Nc2nc3cc(Nc4ccnc(Nc5ccc(CS(C)(=O)=O)cc5)n4)ccc3o2)cc1`: 9.35%, 9.37% and 5.97%.
Turning to `COc1ccc2nccc([C@@H](O)CN3CCC(NCc4cc5cccc6c5n(c4=O)CCC6)CC3)c2c1`, the inhibition in assay [1] worked out at 2.12%; in assay [2], 2.16%; in assay [3], 2.27%.
Consider `Cc1cccc2nc(-c3cccc(-c4cccc(NC(=O)CNC(=O)c5ccc(O)cc5)c4)c3)[nH]c12`, for which the figures for the inhibition in assay [1], in assay [2] and in assay [3] were 0.25%, -0.56% and -0.5%, respectively.
The matching figures for `COc1ccc2nccc([C@@H](O)CN3CCC(NCc4cc5c(F)ccc(F)c5[nH]4)CC3)c2c1`: 21.9%, 29.8% and 2.77%.
For `CCc1cc(-c2onc(C)c2-c2cc3ccccc3o2)c(O)cc1OC`, the inhibition in assay [1] was 1.25%; in assay [2], -1.2%; in assay [3], -0.24%.
The matching figures for `Cc1cc(C)c2oc(-c3cccc(NC(=O)c4ccc([N+](=O)[O-])o4)c3C)nc2c1`: 11.4%, 10.4% and 1.45%.
Taken in the same sequence, the figures for `O=C(N[C@@H](Cc1ccccc1)[C@H](O)CNCCC(F)(F)F)c1cccc(CCC2CC2)c1` were 0.82%, 1.82% and 2.39%.
Take `CNCCCn1c(N(C)C)nc2cc(-n3cnc4cc(-c5ccc(Cl)cc5)sc4c3=O)ccc21`: the inhibition in assay [1] amounted to 3.3%; in assay [2], 3.48%; in assay [3], 3.76%.
Taken in the same sequence, the figures for `FC(F)(F)c1ccc(CNCC2CCN(Cc3ccc4c(c3)OCO4)CC2)cc1` were 1.98%, 2.65% and 5.32%.
Taken in the same sequence, the figures for `Oc1cc(-c2cccc(C(F)(F)F)c2)nc(Nc2ccc(Cl)c(Cl)c2)n1` were 0.75%, 0.89% and 0.9%.
Taken in the same sequence, the figures for `CCCNC(=O)CN1CN(c2ccccc2)C2(CCN(C(=O)c3ccc(C(C)(C)C)cc3)CC2)C1=O` were -0.42%, 1.19% and -0.87%.
`O=S(=O)(NCCN1CCCC1)c1ccc(-c2ccc(CNC3Cc4ccccc4C3)cc2)s1`: the inhibition in assay [1] came out at 5.8%; in assay [2], 12.6%; in assay [3], 1.34%.
Taken in the same sequence, the figures for `COc1cc(Nc2ccnc3ccc(C(F)(F)F)cc23)cc(OC)c1OC` were 18.2%, 23.1% and 12.6%.
Consider `CCNCc1ccc(-c2cc3ncnc(Nc4ccc(OCc5cccc(F)c5)c(Cl)c4)c3s2)[nH]1`, for which the figures for the inhibition in assay [1], in assay [2] and in assay [3] were -0.88%, -3.14% and 3.41%, respectively.
Taken in the same sequence, the figures for `O=C(c1ccc(Br)o1)N1N=C(c2cccs2)CC1c1ccc(Br)cc1` (stereo not drawn) were 5.77%, 7.79% and 3.94%.
`CCNc1cc(C)nc(Nc2ccc(F)cc2)n1`: the inhibition in assay [1] was 22.3%; in assay [2], 11.9%; in assay [3] it was 8.37%.
For `O=C(Nc1ccccc1)c1cccc(Nc2nccc(Nc3ccc(Oc4ccccc4)cc3)n2)c1`, the inhibition in assay [1] was 0.65%; in assay [2] it was 1.07%; in assay [3], 0.87%.
Taken in the same sequence, the figures for `O=C(Cc1cccc(Cl)c1)N1CCc2cc3nccc(N4CCN5CCC[C@H]5C4)c3cc21` were 3.68%, 2.69% and 4.38%.
The matching figures for `Cc1cccc2nc(-c3ccc(-c4cccc(CNCCNC(=O)c5ccnn5C)c4)cc3)[nH]c12`: 0.53%, 1.5% and -3.68%.
In the case of `CCOc1cc(C(=O)Nc2ccc3nc(N(CC)CC)cc(C)c3c2)cc(OCC)c1OCC`, the inhibition in assay [1] was -0.12%; in assay [2], -0.88%; in assay [3], -3.87%.
Regarding `O=c1cc(NCCCNCc2cccc(C(F)(F)F)c2Cl)[nH]c2ccccc12`, the inhibition in assay [1] is 3.39%; in assay [2], 3.63%; in assay [3] it was 2.75%.
Turning to `Cc1ccc(CNc2cc(C(F)(F)F)nc(-c3ccc(S(C)(=O)=O)cc3)n2)cc1`, the inhibition turned out to be 9.86% in assay [1], 11.2% in assay [2] and 9.59% in assay [3].
On to `O=C(NC1CCN(c2ccnc3cc(Cl)ccc23)C1)c1ccc(F)cc1F` (stereo not drawn), for which the inhibition is 1.51% in assay [1], 5.62% in assay [2] and 2.89% in assay [3].
`c1ccc(Oc2ccc(Nc3nc(NCCc4c[nH]cn4)nc(NC4CCCC4)n3)cc2)cc1`: the inhibition was determined as 5.3% in assay [1], 5.86% in assay [2] and 6.19% in assay [3].
Take `COc1cc2[nH]c(-c3ccc(O)cc3)c(C)c(=O)c2c(OC)c1OC`: the inhibition in assay [1] is 2.67%; in assay [2] it was 0.09%; in assay [3] it was -2.9%.
Taken in the same sequence, the figures for `CC(CN(C)C)C(=O)Nc1cccc(-c2ccc(-c3nc4cc(F)ccc4[nH]3)cc2)c1` (stereo not drawn) were -1.76%, -3.5% and -0.1%.
The matching figures for `O=S(=O)(NCCN1CCCC1)c1ccc(-c2ccc(CNCc3ccsc3)cc2)cc1`: 13.4%, 6.54% and 5.55%.
The matching figures for `CCC1(CC)C(=O)N=C(N2CCCCC2)N(C)C1=O`: 19%, 14.2% and 5.99%.
Consider `CC(C)(C)c1ccc(CN2CCC(NC(=O)c3cc(-c4cccc(C(F)(F)F)c4)cs3)C2)cc1` (stereo not drawn), for which the inhibition in assay [1] amounted to 0.92%; in assay [2], 0.62%; in assay [3], 1.98%.
The matching figures for `COCCNCc1cccc(-c2cc3nccc(Nc4ccc(Oc5ccccc5)cc4)c3cc2Cl)c1`: -0.26%, 2.37% and 0.83%.
The matching figures for `Nc1ncc(-c2ccc(F)c(Cl)c2)c(N)n1`: 1.16%, 4.76% and 1.32%.
The matching figures for `COc1cc(Nc2ncc3c(C)nc(-c4cccc(Nc5ccc(CN6CCS(=O)(=O)CC6)cc5)c4)n3n2)cc(OC)c1OC`: 14%, 5.79% and 3.49%.
As for `O=C(c1ccc([N+](=O)[O-])o1)N1CCN(c2ccccc2)CC1`, the inhibition stood at 3.6% in assay [1], 1.95% in assay [2] and 1.09% in assay [3].
`S=C(NCCc1ccccc1)Nc1ccc2ncsc2c1`: the figures for the inhibition in assay [1], in assay [2] and in assay [3] were -0.85%, 1.14% and -0.73%, respectively.
